Laboratory results reported in the supplement of paper PMC6607015.
Where a name gives a salt, the structure may show the parent alone.

test system: A431; test: filipin (cholesterol) integrated intensity within LBPA endosomes, Z-score; higher = more cholesterol in LBPA endosomes; conditions: compound concentration in added solution (µM; 5 µl added to 20 µl cells): 10; 18 h
Outline: (§1)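 Four 20× images per well were taken of HeLa MZ or A431 cells that had been seeded at 3,500 per well in 20 µl onto 5 µl of 10 µM compound solution in duplicate 384-well imaging plates. Before imaging, cells were incubated 18 h, fixed in 4% PFA and stained with 6C4 anti-LBPA antibody, filipin, propidium iodide and CellTracker green. Values are Z-scores normalised in AcuityXpress from MetaXpress-derived per-cell integrated LBPA or filipin intensity, either whole-cell or within LBPA endosomes.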

| SMILES | filipin (z-score) |
| --- | --- |
| CCCNCC(O)COc1ccccc1C(=O)CCc1ccccc1 (stereo not given) [Propafenone hydrochloride] | 2.65 |
| C#C[C@]1(OC(C)=O)CC[C@H]2[C@@H]3CCC4=CC(=NO)CC[C@@H]4[C@H]3CC[C@@]21CC (mixture of isomers) [Norgestimate] | -0.31 |
| CN1C(C)(C)CCCC1(C)C [Pempidine tartrate] | -0.313 |
| Cc1cn([C@H]2C[C@H](N=[N+]=[N-])[C@@H](CO)O2)c(=O)[nH]c1=O [Zidovudine, AZT] | -0.643 |
| CC(=O)[C@H]1CC[C@H]2[C@@H]3C[C@H](C)C4=CC(=O)CC[C@]4(C)[C@H]3[C@@H](O)C[C@]12C [Medrysone] | 0.432 |
| C[C@@H](c1ncncc1F)[C@](O)(Cn1cncn1)c1ccc(F)cc1F [Voriconazole] | -0.605 |
| O=C(O)c1cc(/N=N/c2ccc(S(=O)(=O)Nc3ccccn3)cc2)ccc1O [Sulfasalazine] | -0.515 |
| C[C@@](Cc1ccc(O)c(O)c1)(NN)C(=O)O [Carbidopa] | -0.551 |
| CCN(CC)CCNc1ccc(CO)c2sc3ccccc3c(=O)c12 [Hycanthone] | 2.68 |
| CC(CN(C)C)CN1c2ccccc2Sc2ccccc21 (stereo not given) [Trimeprazine tartrate] | 2.12 |
| COC(=O)Nc1nc2cc([S+]([O-])c3ccccc3)ccc2[nH]1 (stereo not given) [Oxfendazol] | -0.364 |
| Clc1cc(Cl)c(OCC#CI)cc1Cl [Haloprogin] | -0.529 |
| CNCCCC12CCC(c3ccccc31)c1ccccc12 [Maprotiline hydrochloride] | 2.92 |
| CCC[C@H](N[C@@H](C)C(=O)N1[C@H](C(=O)O)C[C@@H]2CCCC[C@@H]21)C(=O)OCC [Perindopril] | -0.305 |
| CN1[C@@H]2CC[C@H]1C[C@@H](OC(=O)c1c[nH]c3ccccc13)C2 [Tropisetron HCl] | -0.29 |
| COc1cc([C@@H]2c3cc4c(cc3[C@@H](O[C@@H]3O[C@@H]5CO[C@@H](C)O[C@H]5[C@H](O)[C@H]3O)[C@H]3COC(=O)[C@H]23)OCO4)cc(OC)c1O [Etoposide] | -0.718 |

| SMILES | filipin (z-score) |
| --- | --- |
| Nc1nc2n[nH]nc2c(=O)[nH]1 [Azaguanine-8] | -0.438 |
| Cc1cc2c(s1)Nc1ccccc1N=C2N1CCN(C)CC1 [Olanzapine] | 0.151 |
| N=C(N)c1ccc(OCCCCCOc2ccc(C(=N)N)cc2)cc1 [Pentamidine isethionate] | -0.313 |
| O=c1[nH]cc(F)c(=O)[nH]1 [5-fluorouracil] | -0.862 |
| CC(C)NNC(=O)c1ccncc1 [Iproniazide phosphate] | -0.44 |
| CC(=O)c1ccc2c(c1)N(CCCN1CCC(CCO)CC1)c1ccccc1S2 [Piperacetazine] | 3.1 |
| CC(C(=O)O)c1ccc(C(=O)c2cccs2)cc1 (stereo not given) [Suprofen] | -0.289 |
| CCOC(=O)[N-]c1c[n+](N2CCOCC2)no1 [Molsidomine] | -0.558 |
| CN(Cc1cnc2nc(N)nc(N)c2n1)c1ccc(C(=O)N[C@@H](CCC(=O)O)C(=O)O)cc1 [Methotrexate] | -0.754 |
| O=C(CCCCCCC(=O)Nc1ccccc1)NO [Vorinostat] | -0.414 |
| COc1ccccc1N1CCN(CCCNc2cc(=O)n(C)c(=O)n2C)CC1 [Urapidil hydrochloride] | -0.29 |
| Cc1c(N)c(=O)n(-c2ccccc2)n1C [Ampyrone] | -0.379 |
| CCCC1C(=O)N2C(N(C)C)=Nc3ccc(C)cc3N2C1=O (stereo not given) [Azapropazone] | -0.348 |
| NC(Cc1cc(I)c(Oc2cc(I)c(O)c(I)c2)c(I)c1)C(=O)O (stereo not given) [Thyroxine (L)] | -0.586 |
| COC(=O)Nc1nc2cc(C(=O)c3ccc(F)cc3)ccc2[nH]1 [Flubendazol] | -0.305 |

test system: HeLa MZ; test: as above; conditions: compound concentration in added solution (µM; 5 µl added to 20 µl cells): 10; 18 h
Outline: as §1

| SMILES | filipin (z-score) |
| --- | --- |
| CCCNCC(O)COc1ccccc1C(=O)CCc1ccccc1 (stereo not given) [Propafenone hydrochloride] | 2.28 |
| C#C[C@]1(OC(C)=O)CC[C@H]2[C@@H]3CCC4=CC(=NO)CC[C@@H]4[C@H]3CC[C@@]21CC (mixture of isomers) [Norgestimate] | 0.087 |
| Cc1cn([C@H]2C[C@H](N=[N+]=[N-])[C@@H](CO)O2)c(=O)[nH]c1=O [Zidovudine, AZT] | -0.555 |
| CC(=O)[C@H]1CC[C@H]2[C@@H]3C[C@H](C)C4=CC(=O)CC[C@]4(C)[C@H]3[C@@H](O)C[C@]12C [Medrysone] | 0.0722 |
| C[C@@H](c1ncncc1F)[C@](O)(Cn1cncn1)c1ccc(F)cc1F [Voriconazole] | -0.411 |
| O=C(O)c1cc(/N=N/c2ccc(S(=O)(=O)Nc3ccccn3)cc2)ccc1O [Sulfasalazine] | -0.277 |
| C1CCC(C(CC2CCCCN2)C2CCCCC2)CC1 (stereo not given) [Perhexiline maleate] | 2.62 |
| C[C@@](Cc1ccc(O)c(O)c1)(NN)C(=O)O [Carbidopa] | -0.634 |
| Clc1cc(Cl)c(OCC#CI)cc1Cl [Haloprogin] | -0.714 |
| CCN(CC)C(=S)SSC(=S)N(CC)CC [Disulfiram] | -0.407 |
| CNCCCC12CCC(c3ccccc31)c1ccccc12 [Maprotiline hydrochloride] | 3.38 |
| CCC[C@H](N[C@@H](C)C(=O)N1[C@H](C(=O)O)C[C@@H]2CCCC[C@@H]21)C(=O)OCC [Perindopril] | -0.603 |
| CN1[C@@H]2CC[C@H]1C[C@@H](OC(=O)c1c[nH]c3ccccc13)C2 [Tropisetron HCl] | 0.0878 |
| O=C1NCCN1CCN1CCC(c2cn(-c3ccc(F)cc3)c3ccc(Cl)cc23)CC1 [Sertindole] | 2.2 |
| Cc1cc2c(s1)Nc1ccccc1N=C2N1CCN(C)CC1 [Olanzapine] | 0.615 |
| CC(C)(C)CC(C)(C)c1ccc(OCCOCC[N+](C)(C)Cc2ccccc2)cc1 [Benzethonium chloride] | 0.517 |
| N=C(N)c1ccc(OCCCCCOc2ccc(C(=N)N)cc2)cc1 [Pentamidine isethionate] | -0.712 |
| C=C(NC(=O)C(=C)NC(=O)c1csc(C2=N[C@@H]3c4csc(n4)[C@H]4NC(=O)c5csc(n5)[C@H]([C@](C)(O)[C@@H](C)O)NC(=O)[C@H]5CSC(=N5)/C(=C/C)NC(=O)[C@H]([C@@H](C)O)NC(=O)c5csc(n5)[C@]3(CC2)NC(=O)[C@H](C)NC(=O)C(=C)NC(=O)[C@H](C)NC(=O)[C@H]([C@@H](C)CC)N[C@@H]2C=Cc3c([C@H](C)O)cc(nc3[C@H]2O)C(=O)O[C@@H]4C)n1)C(N)=O [Thiostrepton] | -0.596 |
| CC(C)NNC(=O)c1ccncc1 [Iproniazide phosphate] | -0.477 |
| CC(NCCC(c1ccccc1)c1ccccc1)c1ccccc1 (stereo not given) [Fendiline hydrochloride] | 2.94 |
| CN[C@H]1CC[C@@H](c2ccc(Cl)c(Cl)c2)c2ccccc21 [Sertraline] | 3.15 |
| CC(=O)c1ccc2c(c1)N(CCCN1CCC(CCO)CC1)c1ccccc1S2 [Piperacetazine] | 3.21 |
| CC(C(=O)O)c1ccc(C(=O)c2cccs2)cc1 (stereo not given) [Suprofen] | -0.21 |
| CCOC(=O)[N-]c1c[n+](N2CCOCC2)no1 [Molsidomine] | -0.532 |
| Fc1ccc([C@@H]2CCNC[C@H]2COc2ccc3c(c2)OCO3)cc1 [Paroxetine Hydrochloride] | 2.03 |
| CC(C)n1c(/C=C/C(O)CC(O)CC(=O)O)c(-c2ccc(F)cc2)c2ccccc21 (stereo not given) [Fluvastatin sodium salt] | -0.372 |
| COc1ccccc1N1CCN(CCCNc2cc(=O)n(C)c(=O)n2C)CC1 [Urapidil hydrochloride] | -0.0207 |
| Cc1c(N)c(=O)n(-c2ccccc2)n1C [Ampyrone] | -0.625 |
| NC(Cc1cc(I)c(Oc2cc(I)c(O)c(I)c2)c(I)c1)C(=O)O (stereo not given) [Thyroxine (L)] | -0.6 |
